Compounds without any hit were thinned out: in the full panel of roughly 79,000, 15% have a hit. The source made the active and inactive calls. No stated cut-off is given here; in the data, active means growth inhibition above about 70%; inactive means the rest.
Tests used:
[1] = NCI Yeast Anticancer Drug Screen. Data for the rad50 strain (AID 155);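 further: 0% = growth of vehicle-only cultures of the same strain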; settings: S. cerevisiae rad50 strain growth inhibition, stronger effect = higher value; at 50.0 µM unless noted
Method in brief: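 Vehicle-treated cultures provide the reference for the growth inhibition reported for compound-exposed, repair-deficient yeast.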

[2] = NCI Yeast Anticancer Drug Screen. Data for the mec2-1 strain (AID 157); settings: S. cerevisiae mec2-1 strain, stronger effect = higher value; at 50.0 µM unless noted
Method in brief: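 Growth inhibition is read against vehicle-treated controls after compound exposure of the mec2-1 yeast strain, which is defective in DNA damage repair or cell cycle control.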

[3] = NCI Yeast Anticancer Drug Screen. Data for the sgs1 mgt1 strain (AID 161);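 further: 0% = growth of cultures given vehicle only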; settings: S. cerevisiae sgs1 mgt1 strain, stronger effect = higher value; at 50.0 µM unless noted
Method in brief: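 Percent growth inhibition was derived by comparing compound-exposed mutant yeast with vehicle-exposed cultures. The strain carries alterations in DNA damage repair.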

[4] = NCI Yeast Anticancer Drug Screen. Data for the cln2 rad14 strain (AID 165);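 further: 0% = growth equal to vehicle treated cultures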; settings: S. cerevisiae cln2 rad14 strain, stronger effect = higher value; at 50.0 µM unless noted
Method in brief: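 Growth inhibition, relative to vehicle-treated controls, is the read-out. The test organism is a yeast strain with defined genetic alterations, cln2 rad14.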

[5] = NCI Yeast Anticancer Drug Screen. Data for the bub3 strain (AID 167); settings: S. cerevisiae bub3 mutant strain, stronger effect = higher value; at 50.0 µM unless noted
Method in brief: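 Mutant yeast screening strain plus compound; vehicle-treated cultures serve as the 0% inhibition reference.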

[6] = NCI Yeast Anticancer Drug Screen. Data for the mlh1 rad18 strain (AID 175); settings: S. cerevisiae mlh1 rad18 strain growth inhibition, stronger effect = higher value; at 50.0 µM unless noted
Method in brief: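 Cells of a genetically altered yeast strain, deficient in DNA damage repair, were treated with compound. Their growth was then compared with that of vehicle-treated cultures to give inhibition.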

Measured: growth inhibition

COc1ccc(-c2oc(=O)c3ccccc3c2-c2ccccc2)cc1
inactive: [1] 7.25% | [2] 4.65% | [3] 5.35% | [4] 9.4% | [5] 2.6% | [6] 6.4%

COc1cc(OC)c(OC)cc1/C=C/c1nc2ccccc2s1
inactive: [1] 25.1% | [2] 20.1% | [3] 41% | [4] 18.8% | [5] 46.9% | [6] 3%

CC1CC(C)NC(=S)N1 (stereo unspecified)
inactive: [1] -16.6% | [2] -3.9% | [3] -9.85% | [4] 16.7% | [5] 3.25% | [6] -5.95%

CCCCN(Cc1ccccc1)C(=S)Nc1ccccc1
inactive: [1] 17.4% | [2] 47.8% | [3] 64.4% | [4] 1.85% | [5] 63.5% | [6] 67.3%

CC(C)=CC1C(C(=O)Oc2ccccc2C(C)C)C1(C)C (stereo unspecified)
inactive: [1] -3.8% | [2] -11.2% | [3] 2.6% | [4] -22.6% | [5] -27% | [6] 4.6%

CCCCCCCCCCCC[N+](C)([O-])CCCCCC[N+](C)([O-])CCCCCCCCCCCC (stereo unspecified)
active: [1] 96.2% | [2] 98.7% | [3] 97.8% | [4] 96.5% | [5] 96.5% | [6] 97%

OC(c1ccccc1)c1ccc(C(O)c2ccccc2)cc1 (stereo unspecified)
inactive: [1] -14.2% | [2] -19.1% | [3] -8.85% | [4] 33.3% | [5] 5.5% | [6] -8.75%

CCOC(=O)c1cc(C)ncc1N
inactive: [1] 9.85% | [2] 7.4% | [3] -7.1% | [4] 13.2% | [5] -0.95% | [6] 3.3%

COC(=O)N/N=C(/CCCC(=O)Nc1cccc([N+](=O)[O-])c1)C(C#N)c1ccc(CC#N)cc1 (stereo unspecified)
inactive: [1] -3.55% | [2] -0.1% | [3] -13.6% | [4] 1.8% | [5] 6.65% | [6] -3.3%

CSCCCCC(N)C(=O)O (stereo unspecified)
inactive: [1] 0.05% | [2] 3% | [3] -0.9% | [4] -14% | [5] 12.4% | [6] -3.85%

Cc1cn(C2CC3C(COC(c4ccccc4)N3O)O2)c(=O)[nH]c1=O (stereo unspecified)
inactive: [1] 0.1% | [2] -8.65% | [3] 21.2% | [4] 2.7% | [5] -2.95% | [6] 7.15%

Cc1nc2ccc(Br)cc2c(=O)n1-c1ccc(-c2n[nH]c(=S)n2-c2ccccc2)cc1
inactive: [1] 14% | [2] 13.2% | [3] 13.4% | [4] -27.9% | [5] 6.8% | [6] 42.4%

Nc1ccc(C(=O)N/N=C/c2ccccc2O)cc1
inactive: [1] 16.9% | [2] 12.7% | [3] 4.15% | [4] 7.55% | [5] 0% | [6] 19.2%

CC(C)=C(Nc1ccccc1)NC(C)C
inactive: [1] 47.4% | [2] -19.1% | [3] -28.4% | [4] -16.2% | [5] -40.6% | [6] -3.15%

CCc1nnc2c(C)c(C)nc(C)n12
inactive: [1] 21.2% | [2] 1.55% | [3] -16% | [4] -16.1% | [5] 17.2% | [6] 1.6%

S=c1[nH]nc(-c2ccccc2Cl)o1
inactive: [1] -47.9% | [2] -17.7% | [3] -47.8% | [4] -21.2% | [5] -4.75% | [6] -66.2%

CCOc1ccc(N2C(=O)/C(=C/c3ccc(N(CCC#N)CCC#N)cc3)N=C2c2cc([N+](=O)[O-])ccc2Cl)cc1
inactive: [1] 5.85% | [2] -1.15% | [3] -9.8% | [4] 17.8% | [5] 9.3% | [6] -6.6%

CN(C)CCN(C)C(=O)C1CCCN1C(=O)OCc1ccccc1 (stereo unspecified)
inactive: [1] -44.6% | [2] -56% | [3] -53.8% | [4] 9.3% | [5] -37.6% | [6] -46.8%

O=C1OC(=O)c2c1nc1ccccc1c2-c1ccccc1
inactive: [1] -31.5% | [2] -3.9% | [3] 9.35% | [4] 26% | [5] -6.15% | [6] 23.6%

COC(C(=O)Nc1ccc(C)cc1)(c1ccccc1)c1ccccc1
inactive: [1] 7.4% | [2] 7.45% | [3] -7.55% | [4] 0.65% | [5] 12.9% | [6] 23.8%

CCOC(=O)C/C(O)=C(/C=N/C(=S)NNC(C)=O)C(=O)OCC
inactive: [1] -27.1% | [2] -28.9% | [3] -32.2% | [4] 2.65% | [5] -19.6% | [6] -8.65%

Cc1ccc(S(=O)(=O)n2cc(C#N)c(C#N)c2)cc1
inactive: [1] -10.8% | [2] 2.25% | [3] 10.8% | [4] -28.6% | [5] 16.3% | [6] 7.15%

COc1ccc(C(=O)CCC(=O)O)c(O)c1
inactive: [1] -3.25% | [2] 1.35% | [3] -12.6% | [4] -11.1% | [5] -4.15% | [6] -11.3%

CON1C(=O)C(c2ccccc2)c2ccccc21 (stereo unspecified)
inactive: [1] 58% | [2] 22.6% | [3] 47.8% | [4] 3.1% | [5] 10.7% | [6] 6.65%

COc1ccc(NC(=O)CC(=O)N2N=C(N3c4ccccc4Sc4ccccc43)CC2c2ccccc2)cc1 (stereo unspecified)
inactive: [1] 8.65% | [2] -4.1% | [3] 0.8% | [4] 14.2% | [5] 4.8% | [6] -3.6%

O=C(CC1C(=O)Nc2ccccc2S1=O)Nc1cc(Cl)ccc1Cl (stereo unspecified)
inactive: [1] -14.9% | [2] -24.2% | [3] 3.1% | [4] 8.15% | [5] -4.6% | [6] -6.1%

O=c1c2c3c(sc2nc2n1N=C(c1ccc(Cl)cc1)CS2)CCCC3
inactive: [1] -23.6% | [2] 6.05% | [3] -37.9% | [4] 1.8% | [5] -12.1% | [6] -16.6%

COC(=O)CCCCC(=O)OC
inactive: [1] 35.9% | [2] -0.3% | [3] 15.1% | [4] -1.9% | [5] -9% | [6] 13.4%

Cn1ccnc1C(O)(c1nccn1C)c1nccn1C
inactive: [1] -5.75% | [2] -2.55% | [3] 2.15% | [4] 19.1% | [5] -8.35% | [6] 16.2%

CC(=O)[CH-]C(=O)c1ccccc1.CC(=O)[CH-]C(=O)c1ccccc1.CC(C)CCCC(C)[C@H]1CCC2[C@@H]3CCC4C[C@@H]([O-])CC[C@]4(C)C3CC[C@@]21C.CC(C)CCCC(C)[C@H]1CCC2[C@@H]3CCC4C[C@@H]([O-])CC[C@]4(C)C3CC[C@@]21C.Cl.[Ti+4] (stereo partly specified)
inactive: [1] 14.4% | [2] 1.25% | [3] 21.4% | [4] -12.1% | [5] 25.6% | [6] -0.95%

CCOC(=O)c1cnc2c(cnn2CC)c1NCC(C)C
active: [5] 85.9%
inactive: [1] -3.15% | [2] 21.8% | [3] 18.6% | [4] 3.15% | [6] 3.35%

CC(C)(C)OC(=O)/N=C/c1c(O)c2ccccc2oc1=O
inactive: [1] -36.5% | [2] -20.5% | [3] -21.8% | [4] 9.75% | [5] -17.4% | [6] -26%

CC1=N/C(=C\c2cccc([N+](=O)[O-])c2)C(=O)O1
inactive: [1] -6.9% | [2] -30.8% | [3] 5.1% | [4] 3.35% | [5] -10.7% | [6] 13.5%

c1cncc(C2c3[nH]c4ccccc4c3CCN2CCCN2CCCCC2)c1 (stereo unspecified)
inactive: [1] -5.2% | [2] -36.7% | [3] 2.3% | [4] 10.7% | [5] -9.55% | [6] -0.5%

COc1ccc2c(c1)CCC1=C2CCC2(C)C1=CCS2(=O)=O (stereo unspecified)
inactive: [1] 3.85% | [2] -5.6% | [3] -7.9% | [4] 22.6% | [5] 8.45% | [6] -1.9%

COc1ccc(/C=C2\CNC/C(=C\c3ccc(OC)cc3)C2=O)cc1
inactive: [1] 34% | [2] 1.75% | [3] 55.2% | [4] 37.5% | [5] 15.3% | [6] 34.1%

CC(=O)OC1COC(N2C(=O)C(=O)c3c(C)cc(Cl)nc32)C(OC(C)=O)C1OC(C)=O (stereo unspecified)
inactive: [1] -22.6% | [2] -15.7% | [3] -22.4% | [4] -24.1% | [5] -24.1% | [6] -8.3%

CCCCN(CCCC)CCC(O)c1cc(-c2ccc(C(F)(F)F)cc2)nc(C(F)(F)F)c1 (stereo unspecified)
active: [1] 98.5% | [3] 97.6% | [4] 97.8% | [6] 96.8%
inactive: [2] 56.2% | [5] 47.1%

O=C(O)COc1ccc([N+](=O)[O-])cc1[N+](=O)[O-]
inactive: [1] 20.9% | [2] 14% | [3] 22.4% | [4] 7.95% | [5] 3.95% | [6] 16.6%

Cc1cc(C)[nH]c(=O)c1
inactive: [1] 9.2% | [2] 0.75% | [3] -2.75% | [4] 3.8% | [5] 20.1% | [6] 4.4%

CCCCCN1C(=O)c2ccccc2C1=O
inactive: [1] 23.1% | [2] 10.5% | [3] 6.4% | [4] 5.15% | [5] 6.3% | [6] -0.55%
